CYP2C9 activ: CYP2C9 (human) activation; activation factor at 5 µM; recombinant CYP2C9, luciferin-H conversion, luminescence; hits give high values; factor 1 = untreated enzyme, 0 = blocked; P11712; 96,000 tested, 1.4% active;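 active = activation factor of 2 or more for CYP2C9 at a 5 µM dose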
Target sequence (P11712 whole entry, looked up): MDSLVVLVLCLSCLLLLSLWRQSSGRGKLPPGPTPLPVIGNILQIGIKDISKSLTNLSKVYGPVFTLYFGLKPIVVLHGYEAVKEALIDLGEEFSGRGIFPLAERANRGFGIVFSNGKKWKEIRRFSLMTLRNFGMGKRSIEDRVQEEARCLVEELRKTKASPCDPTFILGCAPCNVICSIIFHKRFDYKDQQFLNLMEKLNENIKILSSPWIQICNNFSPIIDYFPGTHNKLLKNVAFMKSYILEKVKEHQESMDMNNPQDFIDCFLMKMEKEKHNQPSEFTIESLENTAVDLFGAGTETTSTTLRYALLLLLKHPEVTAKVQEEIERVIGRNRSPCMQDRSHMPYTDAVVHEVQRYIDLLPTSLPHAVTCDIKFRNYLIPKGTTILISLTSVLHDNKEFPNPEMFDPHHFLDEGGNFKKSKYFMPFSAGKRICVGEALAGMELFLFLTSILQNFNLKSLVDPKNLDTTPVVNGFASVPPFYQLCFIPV
CYP2C19 inhib: human CYP2C19 inhibition | CYP2C19 Supersomes, luciferin-H EGE luminescence, 30 min | inhibition, % at 5 µM | 96,000 tested, 21% active;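 active = CYP2C19 inhibition above a set limit at 5 µM in the primary screen, cut at about 50% in these data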
cytoskel mod: alters cytoskeleton assembly in HUVEC cells. HUVEC TNFa F-actin phalloidin imaging, high content. inhibition, % at 2 µM. 91,000 tested, 0.18% active;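 active = inhibition above the batch mean plus 3 SD and confirmed as a hit by visual image inspection, cut at about 30% in these data, passing the limit was not always enough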
E-sel TNF inh: TNF alpha driven E-selectin expression inhibition. HUVEC TNFa-induced E-selectin immunofluorescence, high content. inhibition, % at 2 µM. 120,000 tested, 0.71% active. AID 1246;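 active = inhibition above the batch mean plus 3 SD, and confirmed as a hit on visual image review, cut at about 43% in these data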
CYP2C19 act: increases human CYP2C19 enzyme activity; P33261; activation factor at 5 µM; recombinant CYP2C19, luciferin-H EGE luminescence; hits give high values; 0 = fully inhibited enzyme, 1 = untreated enzyme; 96,000 tested, under 10 active;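 active = activation factor of at least 2 at 5 µM in the primary screen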
CYP2C9 inh: blocks human cytochrome P450 2C9. 96,000 tested, 20% active. P11712. inhibition, % at 5 µM. CYP2C9 Supersomes, luciferin-H conversion, luminescence;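 active = blocking of liver enzyme CYP2C9 beyond about 50% at 5 µM, limit read from the data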
Hits are given with their value. Most compounds without a hit are left out; they make up all but 22% or so of the library.

CCSc1nnc(NC(=O)CSc2nc(C)cc(C)n2)s1 was read as CYP2C9 activ inactive, CYP2C19 inhib 61, cytoskel mod inactive, CYP2C19 act inactive and CYP2C9 inh inactive.
`O=S(=O)(c1ccc(N2CCOCC2)nc1)N1CCOCC1` gave CYP2C9 activ inactive, CYP2C19 inhib inactive, cytoskel mod inactive, E-sel TNF inh inactive, CYP2C19 act inactive and CYP2C9 inh inactive.
For c1ccc(CN(Cc2ccco2)C(c2ccncc2)c2nnnn2C2CCCC2)cc1 (stereo not given) the results were CYP2C9 activ inactive, CYP2C19 inhib 98.0, cytoskel mod inactive, E-sel TNF inh inactive, CYP2C19 act inactive and CYP2C9 inh 97.7.
`CCOc1cc(S(=O)(=O)N2CCN(c3ccc(F)cc3)CC2)c(OCC)cc1-n1cnnn1` gave CYP2C9 activ inactive, CYP2C19 inhib inactive, cytoskel mod inactive, E-sel TNF inh inactive, CYP2C19 act inactive and CYP2C9 inh inactive.
For CCSc1nnc(-c2ccncc2)n1Cc1ccccc1 the results were CYP2C9 activ inactive, CYP2C19 inhib inactive, cytoskel mod inactive, E-sel TNF inh inactive, CYP2C19 act inactive and CYP2C9 inh inactive.
COc1ccc(C(O)c2nc3ccccc3n2C)cc1OC (stereo not given) was read as CYP2C9 activ inactive, CYP2C19 inhib inactive, E-sel TNF inh inactive, CYP2C19 act inactive and CYP2C9 inh inactive.
`N#Cc1c(C(F)(F)F)cc(-c2ccccc2Cl)[nH]c1=O` gave CYP2C9 activ inactive, CYP2C19 inhib inactive, CYP2C19 act inactive and CYP2C9 inh 86.
`CC(=O)c1ccc(NC(=O)c2cc(CC(C)C)on2)cc1` gave CYP2C9 activ inactive, CYP2C19 inhib inactive, cytoskel mod inactive, CYP2C19 act inactive and CYP2C9 inh inactive.
For Cc1onc(-c2c(Cl)cccc2Cl)c1C(=O)N1CCCc2ccccc21 the results were CYP2C9 activ inactive, CYP2C19 inhib 91, cytoskel mod inactive, E-sel TNF inh inactive, CYP2C19 act inactive and CYP2C9 inh 82.
Screening Cc1cccc(N(C(=O)c2csnn2)C(C(=O)NC(C)(C)C)c2cccnc2)c1 (stereo not given) returned E-sel TNF inh inactive.
`CN(Cc1ccccc1)C(=O)Nc1ccccc1` gave CYP2C9 activ inactive, CYP2C19 inhib inactive, cytoskel mod inactive, E-sel TNF inh inactive, CYP2C19 act inactive and CYP2C9 inh inactive.
CCOc1ccc(NC(=S)N(Cc2ccc(N(C)C)cc2)Cc2ccco2)cc1 was read as CYP2C9 activ inactive, CYP2C19 inhib inactive, cytoskel mod inactive, E-sel TNF inh inactive, CYP2C19 act inactive and CYP2C9 inh 63.
Screening CCOCCCNc1ccc(N2C(=O)C3CCCCC3C2=O)cc1[N+](=O)[O-] (stereo not given) returned E-sel TNF inh inactive.
For COc1ccc(S(=O)(=O)Nc2ccc(NC(C)=O)cc2)cc1OC the results were CYP2C9 activ inactive, CYP2C19 inhib 95, cytoskel mod inactive, E-sel TNF inh inactive, CYP2C19 act inactive and CYP2C9 inh 67.
Screening Cn1c(CNc2nc(-c3ccccc3)cs2)nnc1SCC(=O)OC1CCCCC1 returned E-sel TNF inh inactive.
Cn1c(=O)c2c(nc(N3CCOCC3)n2Cc2c(F)cccc2Cl)n(C)c1=O was read as CYP2C9 activ inactive, CYP2C19 inhib inactive, cytoskel mod inactive, E-sel TNF inh inactive, CYP2C19 act inactive and CYP2C9 inh inactive.
`Cc1cc(NC(=O)COC(=O)CCCOc2ccc(Cl)cc2C)no1` gave CYP2C9 activ inactive, CYP2C19 inhib inactive, cytoskel mod inactive, E-sel TNF inh inactive, CYP2C19 act inactive and CYP2C9 inh inactive.
Screening COC(=O)c1cc2ccsc2n1CC(=O)N1CCCc2ccccc21 returned CYP2C9 activ inactive, CYP2C19 inhib 95, E-sel TNF inh inactive, CYP2C19 act inactive and CYP2C9 inh 93.
`Cc1ccc(NC(=S)NNC(=O)c2nn(C)cc2Cl)cc1` gave CYP2C9 activ inactive, CYP2C19 inhib inactive, cytoskel mod inactive, E-sel TNF inh inactive, CYP2C19 act inactive and CYP2C9 inh inactive.
`NS(=O)(=O)c1ccc(CCNC(=O)c2cncc(Br)c2)cc1` gave CYP2C9 activ inactive, CYP2C19 inhib inactive, cytoskel mod inactive, CYP2C19 act inactive and CYP2C9 inh inactive.
`CCN=C1SC(C(=O)Nc2cccc(OCC)c2)CC(=O)N1CC` (stereo not given) gave CYP2C9 activ inactive, CYP2C19 inhib 87, cytoskel mod inactive, E-sel TNF inh inactive, CYP2C19 act inactive and CYP2C9 inh inactive.
Screening COc1cc(OC)cc(C(=O)Nc2cccc(C(C)=O)c2)c1 returned CYP2C9 activ inactive, CYP2C19 inhib 71, cytoskel mod inactive, E-sel TNF inh inactive, CYP2C19 act inactive and CYP2C9 inh 76.
Screening O=C1CC(C(F)(F)C(F)(F)C(F)(F)C(F)F)=Nc2ccccc2N1 returned CYP2C9 activ inactive, CYP2C19 inhib 60, cytoskel mod inactive, CYP2C19 act inactive and CYP2C9 inh inactive.
COC(=O)c1ccc2c(c1)SC1=C(CCCC1=O)N2 was read as CYP2C9 activ inactive, CYP2C19 inhib 83, cytoskel mod inactive, E-sel TNF inh inactive, CYP2C19 act inactive and CYP2C9 inh inactive.
COCc1cc(C)nc(SCC(=O)Nc2ccccc2C)c1C#N was read as CYP2C9 activ inactive, CYP2C19 inhib 94, cytoskel mod inactive, E-sel TNF inh inactive, CYP2C19 act inactive and CYP2C9 inh inactive.
Screening O=C(Nc1ccccc1C(=O)O)c1ccc(NC(=O)c2ccc(Br)o2)cc1 returned CYP2C9 activ inactive, CYP2C19 inhib inactive, cytoskel mod inactive, E-sel TNF inh inactive, CYP2C19 act inactive and CYP2C9 inh 78.
Cc1ccc(-c2nnc(Nc3ccccc3)c3ccccc23)cc1S(=O)(=O)NCC1CCCO1 (stereo not given) was read as CYP2C9 activ inactive, CYP2C19 inhib 56.2, cytoskel mod inactive, E-sel TNF inh inactive, CYP2C19 act inactive and CYP2C9 inh 64.5.
Screening COc1ccc(CCn2nnnc2C(C(C)C)N2CCN(c3ncccn3)CC2)cc1OC (stereo not given) returned CYP2C9 activ inactive, CYP2C19 inhib inactive, E-sel TNF inh inactive, CYP2C19 act inactive and CYP2C9 inh 72.
Screening Cc1nn(C)c(C)c1CN(C)C(=O)C1c2ccccc2Oc2ccccc21 returned cytoskel mod inactive and E-sel TNF inh inactive.
For CCN1CCN(C(=O)CCNC(=O)Cn2ccc3ccccc3c2=O)CC1 the results were CYP2C9 activ inactive, CYP2C19 inhib inactive, cytoskel mod inactive, E-sel TNF inh inactive, CYP2C19 act inactive and CYP2C9 inh inactive.

Screening data: PubChem, several laboratories
